An excerpt weighted towards active compounds, which were near 3.8% of everything screened.
HepG2 viability – counter-screen for TGF-b inhibitors: cytotoxicity in HepG2 cells; Potency, µM (series often up to 46.1 µM), without a hit: top-dose activity change, negative = cytotoxicity, hits mostly cytotoxic; actives 0.76% (n = 410,000); AID 588856; HepG2 CAGA-GFP viability, ATP luminescence, 18 h
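CellTiter-Glo luminescence gave cytotoxicity after 18 hours at 37 degrees C. The cells were HepG2 CAGA-GFP in 1% FBS DMEM, stimulated with 500 pg/mL TGF-beta after compound addition. %Activity was normalised to no-cell wells (complete cell-killing) and DMSO (no toxicity), and curves were fitted and classified.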
Nrf2 inh – blocks Nrf2 signaling; A549 ARE-Fluc reporter, luciferase luminescence, 18-24 h; Potency, µM (top dose mostly 46 µM), inactives show top-dose activity change, negative = inhibition, usual class: inhibitors; actives 2.1% (n = 360,000); further: on the % scale 0 is the no-effect control and ±100 the full control effect; nearly all actives have a fitted effect of over 60% in size
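A549 ARE_Fluc cells (5000/well, 5% FBS OPTI-MEM) pre-incubated 2 h, then treated with compounds 18-24 h at 37C/5% CO2 in concentration-response. CellTiter-Fluor viability read first; BugLite luciferase luminescence after 15 min at room temperature gives Nrf2 activity.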
A549 tox – counter-screen for Nrf2 inhibitors: cytotoxicity in A549 cells. A549 ARE-Fluc cells, CellTiter-Fluor viability, 18-24 h. actives 0.16% (n = 390,000). Potency, µM (doses to about 46 µM), inactives show at the top dose activity change, negative = cytotoxicity, hits mostly inhibitors; further: on the % scale 0 is the no-effect control and ±100 the full control effect
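Cytotoxicity counterscreen: CellTiter-Fluor fluorescence was measured in A549 ARE_Fluc cells after 18-24 h of compound exposure in a concentration series. The subsequent BugLite luminescent read reports ARE-luciferase activity.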
ATXN2 expr inh – reduces ATXN2 reporter expression in HEK-293 cells; Potency, µM (series often up to 57 µM), for the others: top-dose activity change, negative = inhibition, hits mostly inhibitors; HEK-293 ATXN2-luciferase reporter, luminescence, 24 h; actives 0.72% (n = 360,000); further: on the % scale 0 is the no-effect control and ±100 the full control effect; nearly all actives have a fitted effect of over 55% in size
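ATXN2-luciferase reporter cells (luciferase flanked by upstream and downstream ATXN2 gene portions) were treated 24 h at 37 °C with compounds at up to 57 uM. SteadyGlo luminescence gave expression; GF-AFC fluorescence gave viability.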
TGFb inhibitor – TGF-b pathway inhibition | Potency, µM (titrated, usually from 46.1 µM), inactives show top-dose activity, negative = inhibition, usual class: inhibitors | HepG2 CAGA-GFP TGF-b/SMAD3 reporter, GFP fluorescence, 18 h; TGF-beta stimulated, 500 pg/mL final | actives 1.2% (n = 410,000) | AID 588855; further: on the % scale 0 is the no-effect control and ±100 the full control effect; nearly all actives have a fitted effect of over 65% in size
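HEPG2 CAGA-GFP cells (1000/well, DMEM with 1% FBS) were pre-incubated 2 h at 37 degrees C, given compound by pin tool, then stimulated with TGF-beta at 500 pg/mL final for 18 h before per-cell GFP fluorescence imaging.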
S2 tox – reduces viability in counter-screen for ATXN expression inhibitors; S2 cells (HEK-293 line with an ATXN2-luciferase reporter) viability, CellTiter-Fluor protease fluorescence, 24 h; Potency, µM (series often up to 56.7 µM), hits mostly cytotoxic; actives 0.49% (n = 400,000); further: nearly all actives have a fitted effect of over 40% in size
* marks the source's active call; other numbers are inactive results; i = inactive; ? = inconclusive; . = no result given; ! = not confirmed by another sample; [ ] = another dose, or the depositor's remark. The call rests on the fitted dose curve; in most records, active means well fitted curve in the direction sought with a large enough effect; inconclusive means small, poorly fitted or top-dose-only effect, or another doubt; inactive means no such curve, though single readings can be large; an effect the other way counts as inactive or inconclusive. Potency means the concentration at half of the fitted maximal effect.

SMILES | HepG2 viability | Nrf2 inh | A549 tox | ATXN2 expr inh | TGFb inhibitor | S2 tox
CCN1/C(=C/c2ccc3ccccc3[n+]2CC)C=Cc2ccccc21 | 10µM* | 2.91µM* | 9.2µM* | 3.16µM* | 1.78µM* | 10µM*
Cn1c(/C=C/c2ccc(Cl)cc2Cl)c([N+](=O)[O-])c(=O)n(C)c1=O | -13.6% | 25.9µM* | ? | ? | -2.3% | ?
COc1cc2c(cc1OC)C(=O)C(Br)CC2 (stereo not drawn) | 15.8µM* | . | . | . | ? | ?
COC(=O)c1c(NC(NC(=O)CC(C)C)C(Cl)(Cl)Cl)sc2c1CCC2 (stereo not drawn) | -3.8% | ? | -15.3% | -15.0% | ? | i
O=C(Nc1sc2c(c1C(=O)NCc1ccco1)CCCC2)c1cc(=O)c2ccccc2o1 | 2.2% | ? | -0.2% | . | . | .
CNC(=S)NN=C(C)CCCC(C)=NNC(=S)NC | -48.8% | -12.1% | -6.6% | 10.6µM* | 4.47µM* | ?
Cc1ccc(-c2nc(N/N=C/c3cccc([N+](=O)[O-])c3)c3ccccc3n2)cc1 | -18.8% | ? | 3.0% | ? | -2.1% | .
COc1ccc(S(=O)(=O)c2cn(Cc3ccccc3)c3cc(N4CCCC4)c(F)cc3c2=O)cc1 | -8.9% | 24.0% | 14.0% | . | -26.2% | .
Cc1ccc(S(=O)(=O)Nc2ccc(NC(=O)Nc3cccc(C(F)(F)F)c3)cc2)cc1 | 17.8µM* | 18.4µM* | ? | ? | 15.8µM* | ?
CC(=O)Oc1ccc2ccccc2c1C(NC(=O)Cc1ccccc1)c1ccc(Cl)cc1 (stereo not drawn) | -39.1% | 20.6µM* | ? | ? | ? | ?
Nc1ccc(-n2c(N)c(C(=O)NCc3ccc4c(c3)OCO4)c3nc4ccccc4nc32)cc1 | -13.6% | ? | -17.8% | ? | -22.8% | i
N#CC1(NC(=O)COc2cccnc2[N+](=O)[O-])CCCCC1 | 0.8% | -2.2% | 6.5% | -11.3% | -14.4% | i
COC(=O)c1c(C)oc2ccc(N(C(=O)c3ccncc3)S(=O)(=O)c3ccc(C)cc3)cc12 | -30.5% | 10.3µM* | ? | -20.3% | ? | ?
c1ccc(N2CCN(c3nc(-c4ccccn4)nc4ccccc34)CC2)cc1 | -11.3% | 16.4µM* | ? | ? | ? | ?
CCCNCC1C(Oc2ccc(Cl)cc2Cl)C(=O)N1c1cccc(C)c1C (stereo not drawn) | -104.1% | 22.0% | 3.0% | . | ? | ?
CCOC(=O)Cc1csc(NC(=O)C(NC(=O)C2CCC(C)CC2)C(C)C)n1 (stereo not drawn) | -22.6% | ? | -2.4% | . | -18.0% | ?
CC(C)C[C@H]1CN(CCCC[C@H]2CNC(=O)C(=O)N2CC2CCCCC2)C(=O)C(=O)N1Cc1ccccc1 | . | . | . | 21.6% | . | i
CN(C)/C=C/c1oc2ccc(O)cc2c1[N+](=O)[O-] | -8.4% | ? | 16.4µM* | 32.3% | -14.5% | ?
CN1CCN(c2ccc(-c3nc(-c4ccccc4)no3)cc2[N+](=O)[O-])CC1 | -13.0% | ? | -0.1% | -7.4% | 3.3% | i
O=C(/C=C/c1cc(Br)ccc1F)OCC(=O)N1CCCC1 | 8.3% | -0.4% | -0.9% | -1.7% | 0.7% | i
CCNc1ccc(/C=C/c2ccnc3ccccc23)cc1 | -23.9% | . | . | . | 0.2% | .
O=C(NC1CC2CCC(C1)N2Cc1nnnn1Cc1ccco1)NC12CC3CC(CC(C3)C1)C2 (stereo not drawn) | -26.9% | 4.11µM* | -28.0% | -13.4% | ? | i
N#C/C(=C\c1coc2ccc(O)cc2c1=O)C(=O)Nc1nc2ccccc2s1 | 11.2µM* | -17.9% | ? | . | ? | ?
C=CCN(c1ccccc1OC)S(=O)(=O)c1cccc(C(=O)OCC(=O)c2c(N)n(C)c(=O)n(C)c2=O)c1 | -4.0% | 20.6µM* | 0.6% | -20.0% | ? | ?
Nc1cccc(-c2c[nH]c3ncc(-c4cccnc4)cc23)c1 | -31.8% | 0.3% | 3.0% | 1.4% | ? | i
SMILES | HepG2 viability | Nrf2 inh | A549 tox | ATXN2 expr inh | TGFb inhibitor | S2 tox
N#C/C(=N\Nc1cc(Cl)cc(Cl)c1)c1nnc2n1CCCCC2 | -26.4% | 18.4µM* | ? | -34.7% | ? | i
Cc1ccccc1CCN1CCCC(CN(C)C(=O)c2ccc3ncccc3c2)C1 (stereo not drawn) | -5.8% | 7.3% | -1.5% | 3.4% | 11.6% | i
CCc1ccc(CNc2ncnc3onc(-c4ccc(Cl)cc4)c23)cc1 | -5.1% | 5.4% | 2.7% | 4.5% | -6.6% | i
CCOCCOC(=O)c1ccc(NC(=O)/C=C/c2ccc(OC)c(OC)c2)cc1 | -50.4% | 1.7% | 18.3% | ? | ? | ?
CCN(CC)C(=O)C1=C(C)N(Cc2ccc(C(C)(C)C)cc2)C(=O)C(CC(=O)NCCCCc2ccccc2)C1 (stereo not drawn) | -57.8% | . | . | ? | 14.1µM* | .
O=C(O)c1cccc(-c2nc3ccccc3[nH]2)c1 | -16.9% | -8.9% | 10.0% | 14.1µM* | -8.3% | i
O=C(NCC(c1cccnc1)N1CCN(c2ccccc2F)CC1)OCc1ccccc1 (stereo not drawn) | -28.0% | 20.6µM* | -21.7% | -16.0% | -15.0% | i
C[C@H](CO)N1C[C@H](C)[C@@H](CN(C)Cc2ccc(Oc3ccccc3)cc2)Oc2c(NC(=O)C3CC3)cccc2C1=O | -49.8% | 23.1µM* | -16.9% | ? | ? | ?
CC(C)=CCC/C(C)=C/CNC(=O)C[C@H]1C[C@H](C(=O)N(C(C)C)C(C)C)[C@@]2(C)c3[nH]c4ccc(Cl)cc4c3CCN2C1=O | -4.2% | 9.7% | -3.4% | 2.6% | -23.0% | i
COC(=O)c1ccc2nc(NC(=O)CSCC(=O)OCC(=O)c3ccccc3)sc2c1 | 1.1% | 12.5% | 2.1% | 47.3% | 5.1% | i
Cc1cccc2c1N1C(=O)c3c(C(=O)O)cccc3C1CC2C (stereo not drawn) | -26.8% | -15.4% | 8.6% | 7.6% | 0.6% | i
CC1(C(=O)NS(=O)(=O)C2CC2)CCN(C(=O)COCc2ccccc2)C1 (stereo not drawn) | 4.4% | . | . | 4.5% | -9.6% | i
CCCCCCC[N+](CC)(CC)CCCCc1ccc(Cl)cc1 | -26.1% | 16.4µM* | -7.0% | 22.4µM*! | 4.5% | ?
CCN(Cc1ccccc1)S(=O)(=O)c1ccc(C(=O)N(CCCN(C)C)c2nc3cc4c(cc3s2)OCO4)cc1 | 12.6µM* | -15.3% | -16.9% | ? | 15.8µM* | ?
COc1ccc(S(=O)(=O)NCc2cc(-c3ccccc3Cl)no2)cc1 | 6.0% | -1.3% | 4.2% | 4.7% | -5.7% | i
COc1ccc(Nc2nc3ccccc3nc2NS(=O)(=O)c2ccc(NC(C)=O)cc2)cc1 | 16.1% | -17.7% | -6.8% | 23.9% | -29.2% | i
CCc1ccccc1NC(=O)Nc1c[nH]c(=O)[nH]c1=O | -26.8% | 9.7% | -7.1% | -1.8% | -29.2% | i
